Source: PubChem
APEX1 inh – APE1 (human) endonuclease inhibition; P27695; recombinant APE1, TAMRA/BHQ-2 abasic DNA cleavage fluorescence; Potency, µM (series often up to 65.8 µM), without a hit: at the top dose activity change, negative = inhibition, actives largely listed as inhibitors; 0.35% of 350,000 active; AID 2517;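 further: potency means the concentration at half of the fitted maximal effect; plate controls were vehicle for no effect and reference inhibitor for full effect; nearly all actives have a fitted effect of over 55% in size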
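Kinetic fluorescence read (525 ex/598 em nm, three reads 60 s apart) of AP-site incision; signal = third minus first read. Enzyme 0.75 nM, dual-labelled THF duplex 50 nM, compound preincubation 15 min RT.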
BLM helicase inh-1 – inhibitors of human Bloom syndrome helicase BLM; P54132; 0.2% of 350,000 active; recombinant BLM DNA unwinding, fluorescence dequenching; Potency, µM (series often up to 56.1 µM), for inactives: at the top dose activity change, negative = inhibition, most hits filed as inhibitors;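 further: potency means the concentration at half of the fitted maximal effect; plate controls were vehicle for no effect and no enzyme for full effect; nearly all actives have a fitted effect of over 35% in size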
WRN helicase inh-1 – inhibitors of human WRN helicase. Q14191. WRN helicase unwinding, fluorescent forked duplex, kinetic. Potency, µM (doses to about 114 µM), for the others: at the highest dose activity change, negative = inhibition, most hits filed as inhibitors. 0.46% of 360,000 active. AID 651768; further: potency means the concentration at half of the fitted maximal effect; on the % scale 0 is the no-effect control and ±100 the full control effect; nearly all actives have a fitted effect of over 55% in size
Target sequence (Q14191 whole entry, looked up): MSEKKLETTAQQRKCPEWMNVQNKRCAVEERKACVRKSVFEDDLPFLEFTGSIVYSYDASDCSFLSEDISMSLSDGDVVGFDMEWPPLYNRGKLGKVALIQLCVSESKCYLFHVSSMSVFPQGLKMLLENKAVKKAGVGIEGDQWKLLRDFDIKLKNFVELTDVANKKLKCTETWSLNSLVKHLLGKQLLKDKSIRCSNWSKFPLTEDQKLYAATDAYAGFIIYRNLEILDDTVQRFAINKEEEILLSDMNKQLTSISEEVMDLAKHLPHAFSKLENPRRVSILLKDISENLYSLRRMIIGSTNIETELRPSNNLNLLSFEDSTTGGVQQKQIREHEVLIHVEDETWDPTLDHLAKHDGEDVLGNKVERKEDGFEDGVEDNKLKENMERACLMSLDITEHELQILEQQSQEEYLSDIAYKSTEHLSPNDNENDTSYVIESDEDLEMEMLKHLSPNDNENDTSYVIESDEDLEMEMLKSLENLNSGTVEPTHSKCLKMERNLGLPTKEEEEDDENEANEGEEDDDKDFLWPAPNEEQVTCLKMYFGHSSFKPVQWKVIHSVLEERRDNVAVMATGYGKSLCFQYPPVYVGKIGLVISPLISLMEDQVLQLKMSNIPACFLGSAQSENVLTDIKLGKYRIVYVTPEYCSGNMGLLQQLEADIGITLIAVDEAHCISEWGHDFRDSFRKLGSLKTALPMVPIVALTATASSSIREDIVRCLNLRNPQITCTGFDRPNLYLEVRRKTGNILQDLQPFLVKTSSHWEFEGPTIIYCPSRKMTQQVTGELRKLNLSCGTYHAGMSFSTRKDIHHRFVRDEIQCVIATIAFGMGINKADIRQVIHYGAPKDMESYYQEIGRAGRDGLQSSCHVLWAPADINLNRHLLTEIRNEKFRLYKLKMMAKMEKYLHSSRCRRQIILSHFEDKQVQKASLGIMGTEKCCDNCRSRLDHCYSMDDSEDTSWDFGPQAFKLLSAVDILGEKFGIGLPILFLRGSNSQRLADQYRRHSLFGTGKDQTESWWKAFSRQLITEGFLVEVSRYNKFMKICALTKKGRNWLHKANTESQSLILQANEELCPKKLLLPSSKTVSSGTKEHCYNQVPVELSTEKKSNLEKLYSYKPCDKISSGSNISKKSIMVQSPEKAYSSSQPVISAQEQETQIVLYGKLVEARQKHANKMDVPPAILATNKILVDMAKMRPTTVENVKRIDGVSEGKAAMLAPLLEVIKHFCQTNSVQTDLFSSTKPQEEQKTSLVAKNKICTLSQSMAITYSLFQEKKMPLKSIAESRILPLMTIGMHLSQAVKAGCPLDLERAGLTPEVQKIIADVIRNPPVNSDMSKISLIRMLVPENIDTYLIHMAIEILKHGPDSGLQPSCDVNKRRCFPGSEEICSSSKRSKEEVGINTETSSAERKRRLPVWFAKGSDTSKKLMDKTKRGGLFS
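WRN at 20 nM final was preincubated with compound for 15 min at room temperature; reaction started with 100 nM forked duplex oligonucleotide carrying fluorophore and quencher plus 2 mM ATP (final). Unwinding followed kinetically by red fluorescence (ex 525/em 598 nm).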
RECQ1 inh-1 – inhibitors of human RECQ1 DNA helicase; P46063; RECQ1 DNA unwinding, red fluorescence kinetic read; Potency, µM (series often up to 57.3 µM), inactives show at the top dose activity, negative = inhibition, most hits filed as inhibitors; 0.54% of 240,000 active;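 further: potency means the concentration at half of the fitted maximal effect; plate controls were vehicle for no effect and no enzyme for full effect; nearly all actives have a fitted effect of over 30% in size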
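50 nM RECQ1T1 preincubated 15 min with compound in Tris pH 8.0 buffer with MgCl2, DTT, Tween-20 and 2.5 ug/ml poly(dI-dC); started with 200 nM TAMRA/BHQ-2 forked duplex and 2 mM ATP. Unwinding read as fluorescence (525/598 nm), two reads 2 h apart.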
FEN1 inh-1 – human FEN1 inhibition; 0.35% of 390,000 active; Potency, µM (highest dose often 114 µM), inactives show at the highest dose activity change, negative = inhibition, actives largely listed as inhibitors; Recombinant FEN1 flap cleavage, fluorescence, 15 min; P39748; further: potency means the concentration at half of the fitted maximal effect; on the % scale 0 is the no-effect control and ±100 the full control effect; nearly all actives have a fitted effect of over 65% in size
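FEN1 at 10 nM preincubated with compounds 15 min at room temperature, then flap DNA substrate added at 50 nM final. Signal read at 0 and 15 min; concentration-response fitted with four-parameter Hill equation.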
PI5P4K alpha inh – PI5P4K alpha (human) kinase inhibition; P48426; PI5P4Kalpha enzyme, ADP-Glo luminescence, 60 min; hits give low values; max response, %; 1.2% of 330,000 active; AID 652105; active means max response of -50% or lower; inconclusive means between -30% and -50%; inactive means -30% or higher; further: value at the top dose of about 77 µM; on the % scale 0 is the no-effect control and ±100 the full control effect
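Enzyme plus substrate dispensed, test compounds pinned in, then ATP (5 microM final) added. After 60 min at RT, ADP-Glo reagent 1 for 45 min and reagent 2 for 30 min preceded luminescence imaging.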
RECQ1 inh-2 – RECQ1 helicase inhibition confirmed, round 2 | shares compounds with RECQ1 inh-1 | recombinant RECQ1 DNA unwinding, red fluorescence | Potency, µM (series often up to 119 µM), inactives show top-dose activity, negative = inhibition, actives largely listed as inhibitors | 15% of 1,100 active | AID 504841; further: potency means the concentration at half of the fitted maximal effect; on the % scale 0 is the no-effect control and ±100 the full control effect; nearly all actives have a fitted effect of over 50% in size
FEN1 inh-2 – FEN1 inhibition, cherry-pick retest | shares compounds with FEN1 inh-1 | FEN1 flap cleavage, TAMRA/BHQ2 fluorogenic DNA substrate | Potency, µM, usual class: inhibitors | 79% of 880 active; further: potency means the concentration at half of the fitted maximal effect; nearly all actives have a fitted effect of over 60% in size
WRN helicase inh-2 – confirmation of human WRN helicase inhibitors; shares compounds with WRN helicase inh-1; WRN helicase DNA unwinding, fluorescence kinetic; Potency, µM (doses to about 57.1 µM), without a hit: at the top dose activity, negative = inhibition, hits mostly inhibitors; 63% of 610 active; AID 720497; further: potency means the concentration at half of the fitted maximal effect; nearly all actives have a fitted effect of over 65% in size
TO displacement – binds DNA, flagged in WRN inhibitor counterscreen. thiazole orange DNA binding displacement, fluorescence. 10% of 610 active. Potency, µM (series often up to 57.1 µM), for the others: at the highest dose activity change, negative = inhibition, most hits filed as inhibitors. shares compounds with WRN helicase inh-1;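 further: drop in dye fluorescence marks compound binding to DNA; potency means the concentration at half of the fitted maximal effect; on the % scale 0 is the no-effect control and ±100 the full control effect; nearly all actives have a fitted effect of over 60% in size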
BLM helicase inh-2 – counter-screen for WRN helicase inhibitors: human BLM helicase inhibition. shares compounds with WRN helicase inh-1. Recombinant BLM helicase DNA unwinding, red fluorescence. Potency, µM (series often up to 57.1 µM), without a hit: at the highest dose activity change, negative = inhibition, actives largely listed as inhibitors. 60% of 610 active. AID 720503; further: potency means the concentration at half of the fitted maximal effect; nearly all actives have a fitted effect of over 60% in size
ADP-Glo interf – interferes with ADP-Glo detection without enzyme present; shares compounds with PI5P4K alpha inh; 1,100 tested, under 10 active; Potency, µM (titrated, usually from 76.9 µM), without a hit: at the top dose activity change, negative = inhibition, most hits filed as inhibitors; AID 743285; ADP-Glo detection counter-screen, luciferase luminescence, no enzyme
* = called active by the depositor; ? = inconclusive; / = no result given; [ ] = dose if it differs, or a comment. Shown are actives, neighbours in structure and some others; about 1.5% of the full set was active somewhere. Unless noted, the call rests on the fitted dose curve; in most records, active means well fitted curve in the direction sought with a large enough effect; inconclusive means small, poorly fitted or top-dose-only effect, or another doubt; inactive means no such curve, though single readings can be large; an effect the other way counts as inactive or inconclusive.

SMILES | APEX1 inh | BLM helicase inh-1 | WRN helicase inh-1 | RECQ1 inh-1 | FEN1 inh-1 | PI5P4K alpha inh | FEN1 inh-2 | others
CC(C)(C)OC(=O)N1CCC(c2c(C(=O)N3CCCCC3)cnn2-c2ccccc2Cl)CC1 | / | 1% | / | / | 15% | / | /
O=C(NC1CCC(O)CC1)c1cc(-c2ccco2)nc2ccccc12 (configuration not stated) | ? | -25% | ? | 22µM* | -24% | -67* | / | RECQ1 inh-2=?;ADP-Glo interf=-6%
CCn1nc(CC(=O)Nc2nnc(CC(=O)N3CCOCC3)s2)c2ccccc2c1=O | 0% | 0% | -14%[57.1 µM] | -3% | 5% | 2 | / | ADP-Glo interf=0%
COCCCn1c(=O)/c(=C\c2ccccc2OC(C)C)s/c1=C(/C#N)C(=O)Nc1ccc(C(=O)O)cc1 | -2% | -8% | ? | ? | ? | 6 | / | RECQ1 inh-2=?
Cc1cc(=O)oc2cc(Oc3ccc(C(N)=O)cc3[N+](=O)[O-])ccc12 | 15% | -2% | ? | -15% | 11% | -14 | / | WRN helicase inh-2=?;TO displacement=-9%;BLM helicase inh-2=-17%
COc1cc(/C=C2\CC/C(=C\c3cc(OC)c(O)c(OC)c3)C2=O)cc(OC)c1O | ? | ? | 11µM* | 14µM* | 6.3µM* | ? | 8.5* | RECQ1 inh-2=2.8µM*;WRN helicase inh-2=3.4µM*;TO displacement=6.1µM*;BLM helicase inh-2=5.4µM*
CCCCC/C=C\C=C\[C@@H](O)CCCCCCCC(=O)O | 20% | 4% | / | -2% | / | / | /
COc1cc2[nH]c3c(N4CCN(c5ccccn5)CC4)ncnc3c2cc1OC | ? | -21% | ? | ? | 28µM* | -20 | 24* | RECQ1 inh-2=?
COc1cccc(C(=O)Nc2cccc(C(=O)NC3=NN(c4c(Cl)cc(Cl)cc4Cl)C(=O)C3)c2)c1 | 6% | -26% | ? | 32µM* | ? | -58* | / | RECQ1 inh-2=?;WRN helicase inh-2=?;TO displacement=?;BLM helicase inh-2=?;ADP-Glo interf=3%
O=S(=O)(O)c1cc(O)c2cc(Nc3ccccc3)ccc2c1 | / | / | 11µM* | / | 50µM* | -69* | 85* | ADP-Glo interf=-6%
CN(C)C(CNC(=O)c1cc(-c2ccco2)nc2ccccc12)c1ccccc1 (configuration not stated) | -3% | / | ? | / | ? | -54* | ? | ADP-Glo interf=-1%
CCCCc1cc2c(cn1)=C(OC(=O)c1ccc(Cl)nc1)C(C)(OC(=O)CC)C(=O)C=2 (configuration not stated) | -3%[12.4 µM] | -9%[12.4 µM] | / | 8%[11.5 µM] | / | / | /
O=C(NCc1ccco1)c1ccc(S(=O)(=O)N2CCOCC2)cc1 | 32µM* | -27% | -10%[57.1 µM] | ? | -1% | -53* | / | RECQ1 inh-2=-20%;ADP-Glo interf=0%
CCOc1ccc(N=Cc2ccc([N+](=O)[O-])cc2)c(O)c1 | / | / | 1% | / | / | -13 | /
O=S(=O)(c1ccccc1)c1nc(-c2ccco2)oc1N1CCCCCC1 | -2% | 0% | -21% | 8% | 8% | -53* | / | ADP-Glo interf=-10%
C=CCN(C(=O)CCc1ccccc1OC)c1nc(-c2ccc(S(C)(=O)=O)cc2)cs1 | -6% | -9% | 4% | / | 10% | -4 | /
O=C(N/N=C/c1cn(Cc2cccc(F)c2)c2ccccc12)c1cc(O)cc(O)c1 | 1.5µM* | -1% | 20µM* | / | 22µM* | -104* | 60* | WRN helicase inh-2=5.4µM*;TO displacement=24µM*;BLM helicase inh-2=2.2µM*
O=C1c2ccccc2-c2onc3ccc(N4CCCC4)c1c23 | 20µM* | 39% | 22µM* | 14µM* | 22µM* | -26 | 38* | RECQ1 inh-2=56µM*
Cc1sc2c3ccsc3ccc2[n+]1C | 12% | -7% | ? | -6% | 1% | -29 | / | WRN helicase inh-2=-4%;TO displacement=-5%;BLM helicase inh-2=?
O=C(O)CCCNc1cc(N2CCN(C(=O)c3ccco3)CC2)c2noc3c2c1C(=O)c1ccccc1-3 | ? | -29% | 45µM* | / | ? | ? | 27* | WRN helicase inh-2=14µM*;TO displacement=295%;BLM helicase inh-2=19µM*
CCOc1ccccc1CNC(=O)c1oc2c(c1C)-c1nn(Cc3cccc(Cl)c3)cc1CC2 | / | -4% | / | / | 0% | / | /
CC1(C)CC(=O)C(C(C2=C(O)CC(C)(C)CC2=O)c2cccs2)C(=O)C1 (configuration not stated) | -4% | 1% | ? | 4% | 0% | ? | / | WRN helicase inh-2=-8%;TO displacement=-7%;BLM helicase inh-2=-6%
O=S(=O)(c1ccc2c(c1)CCCC2)N1CCN(c2nc(-c3ccccc3)nc3ccccc23)CC1 | / | / | / | / | 2% | / | /
O=C1/C(=C\c2ccco2)SC(=S)N1c1ccc(O)cc1 | 4% | 34% | -8% | -20% | -7% | -11 | /
CCn1c(SCC(=O)c2ccc(O)c(O)c2)nnc1-c1ccccc1 | ? | -15% | -31% | -22% | 4% | -16 | /
SMILES | APEX1 inh | BLM helicase inh-1 | WRN helicase inh-1 | RECQ1 inh-1 | FEN1 inh-1 | PI5P4K alpha inh | FEN1 inh-2 | others
NC(N)=Nc1nc(-c2ccccc2)c2ccccc2n1 | 1% | 202% | 56% | -2% | ? | 1 | ?
CC(=O)c1sc2nc(-c3ccco3)ccc2c1N | 3.2µM* | ? | ? | 3.5µM* | ? | -61* | / | RECQ1 inh-2=-21%;ADP-Glo interf=1%
COc1cccc(NS(=O)(=O)c2ccc3c(c2)C2C=CCC2C(c2ccc(C(=O)O)cc2)N3)c1 (configuration not stated) | -5% | -22% | 45µM* | -9% | 35µM* | -66* | 30* | ADP-Glo interf=-8%
O=c1cc(-c2ccc(O)cc2)oc2cc(O[C@H]3OC(CO)C(O)C(O)C3O)cc(O)c12 (some centres not stated) | -7% | 5% | / | 0% | / | / | /
CCc1sc(C(C2C(=O)CC(C)(C)CC2=O)C2C(=O)CC(C)(C)CC2=O)cc1[N+](=O)[O-] | -7% | -4% | 32µM* | 3.2µM* | -24% | ? | / | RECQ1 inh-2=-12%;WRN helicase inh-2=22µM*;TO displacement=19µM*;BLM helicase inh-2=22µM*
CCn1c(/C=C/N(C(C)=O)c2ccccc2)[n+](CC)c2ccc(Cl)cc21 | 0% | 3% | 4% | 4% | -2% | -5 | /
CCC1=NN2C(=N)/C(=C\c3ccc(OCCOc4ccc(NC(C)=O)cc4)cc3)C(=O)N=C2S1 | 17% | -5% | -7% | / | 4% | -3 | /
